From PubChem BioAssay AID652010 (The Scripps Research Institute Molecular Screening Center, 2013) come the findings set out here.

In all, about 370,000 compounds went through this assay and about 4,100 (1.1%) were called active.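 The calls were made as follows: active = inhibition above the mean over all tested compounds plus 3 SD (cut at about 3.6% in these data); inactive = the rest.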 For the sample, actives were picked, then their nearest neighbours and some compounds at random.

The inhibition is the relative decrease from the control value, in per cent.

The nature of the assay: relief of DAX-1 repression of SF-1 activity – cell-based, luminescence, SF-1 (NR5A1), full-length DAX-1, primary screen (AID 652010).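 Also: 0% = DAX-1 cells with DMSO and 100% = cells lacking DAX-1 with DMSO.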 Particulars: HEK293T StAR-luciferase reporter, SF-1/DAX-1 repression relief; at 6.8 µM; stronger effect = higher value.
Regarding `COc1cc(OC)c(C(=O)N2CCCC2)cc1OC`, the inhibition is -0.07% (inactive).
On to `COc1cc(C2c3cc4c(cc3C(O)C3COC(=O)C23)OCO4)cc(OC)c1OC` (centres undefined), for which the inhibition was 7.49% (active).
With `O=C(c1ccc(-c2ccccc2)cc1)C1CCCN(C(=O)c2cncs2)C1` (centres undefined), the inhibition was -0.34% (inactive).
Regarding `Cc1ccc(Cn2cc(CN3[C@@H](C)COc4cc(Br)ccc4S3(=O)=O)nn2)cc1`, the inhibition is -0.52% (inactive).
As for `COCCNC(=S)c1ccc(OC)cc1`, the inhibition was 0.05% (inactive).
The value for `Clc1ccc(-n2c(SC/C=C/c3ccccc3)nnc2-c2ccco2)cc1` was -1.85% (inactive); that for `CCCN1C(=O)c2[nH]nc(-c3ccccc3)c2C1c1ccccc1` (centres undefined) was -1.18% (inactive).
With `COC(=O)[C@]12C[C@H](CC(=O)NCc3cccs3)C(=O)N(CCc3ccc(OC)c(OC)c3)C1=C[C@H](C(C)C)O[C@@H]2C1CC1`, the inhibition was 0.43% (inactive).
In the case of `Cc1ccc(NC(=O)CC2C(=O)N(Cc3ccccc3)C(=S)N2NC(=O)c2cccc(F)c2)c(C)c1` (centres undefined), the inhibition was -0.22% (inactive).
With `O=C(Nc1ccc2ccccc2c1[N+](=O)[O-])c1ccccc1` the figure was 5% (active).
For `CCOc1ccc2nc(C(=O)N3CCCC(C)C3)sc2c1` (centres undefined), the inhibition was 4.1% (active).
Turning to `COC(=O)[C@]12C[C@H](CC(=O)N3CCOCC3)C(=O)N(Cc3ccc(Cl)cc3Cl)C1=C[C@H](C(C)C)O[C@@H]2C1CC1`, the inhibition was -0.52% (inactive).
Regarding `CCN(C(=O)[C@@H](C1CC1)[C@@H](O)c1ccc2ccccc2c1)c1ccccc1`, the inhibition was -0.4% (inactive).
In the case of `O=C(NCCc1csc(-c2ccccc2)n1)c1ccccc1F`, the inhibition was -1.18% (inactive).
As to `NS(=O)(=O)c1ccc(CCNC(=O)c2ccc(Cl)cc2[N+](=O)[O-])cc1`, the inhibition is -0.5% (inactive).
With `OC(c1ccccc1)(c1ccccc1)C1CCN(CCCOc2ccc(-c3ccsc3)cc2)CC1`, the inhibition is -0.82% (inactive).
Turning to `COc1ccc(-c2ccc3c(n2)CCCN3S(=O)(=O)c2ccc(C)cc2)cc1`, the inhibition is -0.47% (inactive).
Take `Cc1nn(-c2ccc([N+](=O)[O-])cc2)c(N)c1-c1ccccc1`: the inhibition was 4.84% (active).
The value for `CC(C(=O)N1CCc2ccccc21)N(C)CC(=O)Nc1ccc(F)cc1` (centres undefined) was -0.82% (inactive).
In the case of `C(=N\Nc1ccc2ccccc2n1)/c1ccc2c(c1)OCO2`, the inhibition is 8.27% (active).
For `O=C(CCc1ccccc1)Nc1ccc(NC(=O)C2CC2)nc1`, the inhibition is -0.05% (inactive).
On to `O=C(CCCCCN1C(=O)C2C3C=CC(C3)C2C1=O)Nc1ccccn1` (centres undefined), for which the inhibition was -0.18% (inactive).
In the case of `Clc1ccc(C(Cn2ccnc2)OCc2ccsc2Cl)c(Cl)c1` (centres undefined), the inhibition was -1.62% (inactive).
`CC(=O)Nc1cccc(C(=O)OCN2C(=O)c3ccccc3C2=O)c1`: the inhibition is 1.3% (inactive).
